From PubChem BioAssay AID1159580 (chemical genetic matrix, 2015)
Values joined by “and” are separate entries in the source; they are usually repeats but may differ in a detail not shown here. Equal entries are not always repeated. Screen size: about 5,500 compounds; about 2,000 (36%) were called active. Another 18% or so got no clear call; they are omitted. No stated cut-off is given here; in the data, active means normalized growth mostly below about 0.91 (no sharp cut-off); inconclusive means no clear call, values can overlap the other calls; inactive means mostly above about 0.92. The list shows a part of the results.

Assay: chemical genetic growth profiling, strain panel (AID 1159580);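 further: tested at 20 µM; growth read once vehicle control cultures reached saturation at 30 °C; 1 = growth at the plate median or of vehicle wells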
Settings: S. cerevisiae deletion strains, growth OD

Measured: normalized growth

Cc1nc2ccccn2c(=O)c1CCN1CCC(C(=O)c2ccc(F)cc2)CC1
inactive: locus YAL013W, strain DEP1, stronger effect = lower value 1.02 and 1.01 | locus YAL021C, strain ccr4, stronger effect = lower value 1 | locus YAL026C, strain drs2, stronger effect = lower value 1 | locus YAL030W, strain snc1, stronger effect = lower value 0.999 | locus YAL040C, strain CLN3, stronger effect = lower value 0.993 | locus YBL061C, strain skt5, stronger effect = lower value 0.983 | locus YBR009C, strain hhf1, stronger effect = lower value 0.987 | locus YBR021W, strain FUR4, stronger effect = lower value 0.981 | locus YBR023C, strain chs3, stronger effect = lower value 0.986 | locus YBR171W, strain sec66, stronger effect = lower value 0.981 | locus YBR229C, strain ROT2, stronger effect = lower value 1.02 | locus YBR231C, strain swc5, stronger effect = lower value 0.984 | locus YBR279W, strain paf1, stronger effect = lower value 0.977 | locus YCL011C, strain gbp2, stronger effect = lower value 0.997 | locus YCL016C, strain dcc1, stronger effect = lower value 0.989 | locus YCL029C, strain bik1, stronger effect = lower value 0.999 | locus YCL061C, strain MRC1 (second series), stronger effect = lower value 1.01 | locus YCL061C, strain MRC1, stronger effect = lower value 1.02 | locus YCL069W, strain vba3, stronger effect = lower value 1 | locus YCR088W, strain abp1, stronger effect = lower value 0.982 | locus YDL005C, strain med2, stronger effect = lower value 0.973 | locus YDL035C, strain GPR1, stronger effect = lower value 1.02 | locus YDL040C, strain nat1, stronger effect = lower value 1 | locus YDL074C, strain BRE1, stronger effect = lower value 1.07 | locus YDL101C, strain DUN1, stronger effect = lower value 1.04 | locus YDL134C, strain PPH21, stronger effect = lower value 1.02 | locus YDL185W, strain tfp1, stronger effect = lower value 0.992 | locus YDL192W, strain arf1, stronger effect = lower value 0.997 | locus YDR001C, strain nth1, stronger effect = lower value 0.986 | locus YDR069C, strain doa4, stronger effect = lower value 0.972 | locus YDR101C, strain arx1, stronger effect = lower value 0.979 | locus YDR137W, strain rgp1, stronger effect = lower value 0.976 | locus YDR150W, strain NUM1, stronger effect = lower value 1.03 and 1 | locus YDR159W, strain sac3, stronger effect = lower value 0.977 | locus YDR162C, strain NBP2, stronger effect = lower value 1.05 | locus YDR195W, strain ref2 0.996 | locus YDR297W, strain sur2, stronger effect = lower value 0.98 | locus YDR318W, strain mcm21, stronger effect = lower value 0.983 | locus YDR334W, strain swr1, stronger effect = lower value 0.982 | locus YDR335W, strain msn5, stronger effect = lower value 0.984 | locus YDR363W, strain ESC2, stronger effect = lower value 1.01 | locus YDR388W, stronger effect = lower value 0.995 | locus YDR392W, strain spt3, stronger effect = lower value 0.988 | locus YDR502C, strain sam2, stronger effect = lower value 1.01 | locus YEL003W, strain gim4, stronger effect = lower value 0.997 | locus YEL037C, strain rad23, stronger effect = lower value 0.984 | locus YEL061C, strain CIN8 (second series), stronger effect = lower value 0.994 | locus YEL061C, strain CIN8, stronger effect = lower value 1.01 | locus YER002W, strain NOP16, stronger effect = lower value 0.983 | locus YER015W, strain faa2, stronger effect = lower value 0.997 | locus YER016W, strain bim1, stronger effect = lower value 0.985 | locus YER110C, stronger effect = lower value 0.991 | locus YER111C, strain swi4, stronger effect = lower value 0.973 | locus YER155C, strain BEM2 (second series), stronger effect = lower value 1 | locus YER155C, strain BEM2, stronger effect = lower value 1.02 | locus YER167W, strain BCK2, stronger effect = lower value 1.01 | locus YFR010W, strain ubp6, stronger effect = lower value 0.989 | locus YGL078C, strain dbp3, stronger effect = lower value 0.999 | locus YGL086W, strain mad1, stronger effect = lower value 0.996 | locus YGL167C, strain pmr1, stronger effect = lower value 0.983 | locus YGL173C, strain kem1, stronger effect = lower value 0.992 | locus YGL227W, strain vid30, stronger effect = lower value 1 | locus YGL240W, strain doc1, stronger effect = lower value 1.01 | locus YGL248W, strain PDE1, stronger effect = lower value 1.02 | locus YGL253W, strain hxk2, stronger effect = lower value 0.996 | locus YGR078C, strain PAC10, stronger effect = lower value 1.04 and 1.02 | locus YGR135W, strain pre9, stronger effect = lower value 1 | locus YGR229C, strain SMI1, stronger effect = lower value 1.04 | locus YGR252W, strain gcn5, stronger effect = lower value 0.945 | locus YHR013C, strain ard1, stronger effect = lower value 0.97 | locus YHR027C, strain rpn1, stronger effect = lower value 0.985 | locus YHR030C, strain SLT2, stronger effect = lower value 1.02 | locus YHR079C, strain IRE1 (second series), stronger effect = lower value 0.985 | locus YHR079C, strain IRE1, stronger effect = lower value 1.05 | locus YHR094C, strain hxt1, stronger effect = lower value 0.998 | locus YHR129C, strain ARP1, stronger effect = lower value 1.02 | locus YHR142W, strain chs7, stronger effect = lower value 0.968 | locus YHR200W, strain rpn10, stronger effect = lower value 0.998 | locus YIL066C, strain RNR3, stronger effect = lower value 1.03 | locus YIL073C, strain SPO22, stronger effect = lower value 0.973 | locus YIL125W, strain kgd1, stronger effect = lower value 1 | locus YIR030C, strain dcg1, stronger effect = lower value 1 | locus YJL092W, strain hpr5, stronger effect = lower value 0.987 | locus YJL095W, strain BCK1 (second series), stronger effect = lower value 0.986 | locus YJL095W, strain BCK1, stronger effect = lower value 1.04 and 1.01 | locus YJL115W, strain asf1, stronger effect = lower value 0.991 | locus YJL129C, strain trk1, stronger effect = lower value 0.987 | locus YJL134W, strain LCB3, stronger effect = lower value 1.02 | locus YJL154C, strain vps35, stronger effect = lower value 0.987 | locus YJL164C, strain tpk1, stronger effect = lower value 0.993 | locus YJL166W, strain qcr8, stronger effect = lower value 0.996 | locus YJL168C, strain set2, stronger effect = lower value 0.99 | locus YJL187C, strain SWE1 (second series), stronger effect = lower value 1.03 | locus YJR043C, strain POL32, stronger effect = lower value 1 | locus YJR066W, strain TOR1, stronger effect = lower value 0.993
